An excerpt weighted towards active compounds, which were near 1.5% of everything screened.
S1P2 antag = S1P2 (human) receptor antagonism; cell-based S1P2 antagonist assay, inhibition at 5 uM; O95136; AID 736; inhibition, % at 5 µM; 97,000 compounds, 0.21% hits; in the data active = inhibition above about 45%;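 also: CRE beta-lactamase reporter cells expressing human S1P2 stimulated with S1P; 0% = agonist at EC80 alone and 100% = agonist plus reference antagonist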
S1P2 ag = agonists of human S1P2 receptor; S1P2-expressing cell line, agonist reporter read-out; activation, % at 4.5 µM; 97,000 compounds, 0.46% hits; AID 729; in the data active = activation above about 16%;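 also: 0% = vehicle low control and 100% = maximal reference agonist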
GALR2 blocker = antagonists of human galanin receptor 2 (GALR2) | AID 828 | 140,000 compounds, 0.39% hits | GALR2-expressing cells, antagonist mode | inhibition, % at 4 µM;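 also: cells stimulated with galanin 1-16 at roughly its EC80; 0% = agonist challenge control and 100% = basal control without agonist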
Target sequence (O43603 whole entry, looked up): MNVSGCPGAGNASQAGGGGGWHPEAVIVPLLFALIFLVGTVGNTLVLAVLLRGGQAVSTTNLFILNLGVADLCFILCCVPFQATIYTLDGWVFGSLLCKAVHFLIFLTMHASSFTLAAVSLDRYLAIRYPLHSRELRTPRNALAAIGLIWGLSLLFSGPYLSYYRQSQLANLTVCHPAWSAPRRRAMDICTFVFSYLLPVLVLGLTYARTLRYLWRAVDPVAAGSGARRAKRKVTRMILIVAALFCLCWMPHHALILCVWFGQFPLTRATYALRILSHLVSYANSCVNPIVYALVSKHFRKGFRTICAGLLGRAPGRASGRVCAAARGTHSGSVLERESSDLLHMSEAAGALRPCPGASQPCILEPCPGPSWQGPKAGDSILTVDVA
GALR2 ag = activates the human galanin receptor 2; 140,000 compounds, 0.48% hits; O43603; AID 803; activation, % (test concentration not listed); GALR2-expressing cells, agonist activation read-out; in the data active = activation above about 5%, passing the limit was not always enough;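 also: 0% = vehicle buffer wells and 100% = reference agonist at full effect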
CD11b adhes enh = CD11b/CD18-fibrinogen binding enhancement | AID 1499 | K562 CD11b/CD18 adhesion to fibrinogen, ATPlite luminescence | 93,000 compounds, 0.07% hits | activation, % at 10 µM;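 active = 10 µM primary screen giving 50% or more activity, confirmed by 40% or more on retest at that dose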
Mac1 fbg inh = blocks human CD11b/CD18 adhesion to fibrinogen. inhibition, % at 10 µM. K562 CD11b/CD18 adhesion to fibrinogen, ATPlite luminescence; Mn2+ added to activate the integrin. P05107+P11215. 93,000 compounds, 0.54% hits. AID 1497;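 active = primary inhibition of 50% or more at 10 µM, then 40% or more on retest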
GALR2 ant conf = confirmation of human galanin receptor 2 (GALR2) antagonists | AID 866 | 480 compounds, 60% hits | inhibition, % at 4 µM | shares compounds with GALR2 blocker | GALR2-expressing cells, antagonist mode, inhibition;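 also: cells stimulated with galanin at about its EC80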
BLA inh counter = counter-screen for GALR2 antagonists: beta-lactamase reporter inhibitors. shares compounds with GALR2 blocker. CHO NFAT-BLA reporter, beta-lactamase FRET, thapsigargin-stimulated. inhibition, % at 4.2 µM. 480 compounds, 36% hits;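 active = inhibition above the mean inhibition across tested compounds plus 3 SD, cut at about 27% in these data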;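 also: 0% = 500 nM thapsigargin stimulated wells and 100% = unstimulated BSA only wells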
Starred values were filed as active, the others as inactive; / = no result given. Rule as the data show it, unless noted: active = inhibition above about 27%; inactive = the rest.

SMILES	S1P2 antag	S1P2 ag	GALR2 blocker	GALR2 ag	CD11b adhes enh	Mac1 fbg inh	GALR2 ant conf	BLA inh counter
CSc1ncccc1C(=O)Nc1nc2c(C)cccc2s1	/	/	29*	-2	/	/	28*	13
COc1ccc(C2=C(SC)CC2=NC(C)(C)C)cc1	/	/	-3	0	/	/	/	/
O=c1c(O)c(-c2cccs2)oc2ccc(Cl)cc12	9	-4	33*	-2	-4	-13	32*	42*
O=C1C2C(c3ccccc3)C=CC(c3ccccc3)C2C(=O)N1c1ccccn1 (stereo unspecified)	/	/	2	0	/	/	/	/
N=c1c(C(=O)NCc2ccco2)cc2c(=O)n3ccccc3nc2n1CC1CCCO1 (stereo unspecified)	-8	-5	11	2	/	/	/	/
Cc1ccc(NC(=O)C2(c3ccccc3)CC2(Cl)Cl)cc1C (stereo unspecified)	15	-7	-19	-1	/	/	/	/
CCOc1ccc(Oc2ccc(C(F)(F)F)cc2N)cc1	/	/	-15	-1	/	/	/	/
Cc1ccc(C(=O)N/C(=C/c2cccs2)C(=O)NCc2ccco2)cc1	/	/	27*	-1	/	/	6	-2
O=C(Nc1ccc([N+](=O)[O-])cc1)Nc1nc(-c2ccc(Cl)s2)cs1	/	/	32*	1	/	/	38*	20
CCCCN1C(=O)NC2NC(=O)NC21 (stereo unspecified)	-2	-4	5	-1	/	/	/	/
COc1ccc(/C=C(/C(=O)c2cccs2)N2C=CC=CC2=C(C#N)C#N)cc1	/	/	38*	3	-5	43	66*	55*
N#CC(C#N)=C1C=CC=CN1/C(=C\c1ccco1)C(=O)c1ccccc1	/	/	55*	0	1	12	79*	83*
NC(=O)c1ccc(C(F)(F)F)n(Cc2cccc(Cl)c2)c1=O	-19	-1	-18	-1	0	-8	/	/
O=C(OCCN1C(=O)c2cccc3c(N4CCOCC4)ccc(c23)C1=O)c1ccccc1Cl	/	/	33*	-1	/	/	34*	46*
CCOc1ccc(S(=O)(=O)NCc2ccncc2)cc1	64*	-5	34*	-4	-7	98*	53*	8
COc1cc2c(cc1OC)C1=C(C#N)COCN1CC2	-45	16	-7	-3	4	0	/	/
CCOC(=O)COc1ccc(S(=O)(=O)NCc2ccncc2)cc1	43	-4	33*	-1	-9	80	33*	1
O=C(Nc1cccc(Cl)c1)Nc1cccc(Cl)c1	-26	3	21	-2	/	/	/	/
O=C(CNC(=S)N(Cc1ccccc1)Cc1cccnc1)NC1CCCC1	/	/	6	-2	/	/	/	/
CC(=O)NC1=NN(C(C)=O)C(C)(CS(=O)(=O)c2ccc(Cl)cc2)S1 (stereo unspecified)	-1	-5	2	-2	/	/	/	/
CCOc1cc(C2C(C(=O)OC(C)C)=C(C)N=C3SCCC(=O)N32)ccc1OC(C)=O (stereo unspecified)	-9	1	-9	-1	5	-19	/	/
O=C1Nc2ccccc2/C1=N\c1sc2c(c1C(=O)Nc1ccccc1)CCCC2	-2	-8	29*	-4	/	/	5	-5
Cc1cc(/C=C2\SC(=Nc3ccccc3)NC2=O)c(C)n1-c1ccc(S(N)(=O)=O)cc1	9	-5	6	1	/	/	/	/
O=[N+]([O-])c1ccc(O)c(/C=N/Nc2nc3ccccc3[nH]2)c1	/	/	14	-2	/	/	/	/
Cc1sc2ncnc(NCc3ccccc3)c2c1C	32	-7	29*	-1	/	/	20	14
SMILES	S1P2 antag	S1P2 ag	GALR2 blocker	GALR2 ag	CD11b adhes enh	Mac1 fbg inh	GALR2 ant conf	BLA inh counter
COc1ccc(C(=O)/C(=C\c2ccco2)N2C=CC=CC2=C(C#N)C#N)cc1	40	2	42*	-1	/	/	52*	49*
COc1ccc(-c2cn3c(C)c(C(=O)N4CCCc5ccccc54)sc3n2)cc1	-2	-9	-2	-1	/	/	/	/
Cn1cc(CNC(=O)/C=C/c2ccc(Cl)cc2)cn1	/	/	-3	-1	/	/	/	/
Cc1nc2ccc(NS(=O)(=O)c3ccc4c(c3)OCCO4)cc2s1	22	-3	34*	-2	-10	102*	26	13
C=CCOc1ccc(C(=O)CC)cc1OC	/	/	-6	-1	/	/	/	/
O=C(CCl)N(c1ccccc1)c1c[nH]c2ccccc12	27	-8	37*	-3	-4	11	38*	18
CCSc1nnc(NC(=O)C(CC)(C(F)(F)F)C(F)(F)F)s1	-3	-1	28*	-2	-5	48	2	-2
COc1ccc(CC(=O)Nc2ccccc2C(=O)N2CCOCC2)cc1	/	/	-8	-1	/	/	/	/
O=c1cc(CSc2nc3ccccc3[nH]2)c2ccccc2[nH]1	-30	-3	0	-2	1	0	/	/
CN1CCc2c(sc3c2C(=O)NC(c2ccco2)N3)C1 (stereo unspecified)	2	1	-11	2	2	-3	/	/
COc1ccc(-c2nnc(SCc3nc4ccccc4s3)n2C(C)C)cc1	-6	-3	29*	-3	6	7	2	5
COc1ccc(Nc2nc(N3CCCC3)c3ccccc3n2)cc1	/	/	30*	1	-9	99	36*	14
CN(C)CCCN1C(=O)c2cccc3c([N+](=O)[O-])ccc(c23)C1=O	/	/	56*	1	/	/	48*	31*
Cc1c([N+](=O)[O-])c([N+](=O)[O-])nn1CC(=O)N1CCCCC1	/	/	14	-1	/	/	/	/
CCN(CC)c1ccc2cc(-c3nc(-c4ccc(OC)cc4)cs3)c(=O)oc2c1	/	/	78*	-4	85	-9	75*	85*
COc1ccc(C(=O)N(c2ccccc2)C2C=CS(=O)(=O)C2)cc1 (stereo unspecified)	21	-2	30*	-1	0	-11	22	0
CCCOc1ncnc2c1[nH]c1ccccc12	1	-12	29*	-2	-8	33	28*	1
COc1ccccc1/C=N/Nc1nncc2ccccc12	/	/	-5	-1	18	15	/	/
COc1ccccc1OC(C)C(=O)Nc1nc(-c2ccc(S(=O)(=O)N3CCOCC3)cc2)cs1 (stereo unspecified)	9	-8	1	-3	8	-3	/	/
O=C(CN1CCCCC1)Nc1cccc(Cl)c1Cl	-24	-1	-7	2	2	-26	/	/
COc1ccc(NC(=O)c2cccs2)cc1	1	-5	19	-2	/	/	/	/
COc1ccc(-c2noc(CCC(=O)Nc3ccc4c(c3)OCCO4)n2)cc1	-1	-5	28*	-5	2	-12	7	10
COc1ccc(CCNc2c(C)c(C)nc3ncnn23)cc1	69*	-9	31*	-1	/	/	39*	9
CC(C)(C)c1ccc(OCCNC(=O)c2ncn[nH]2)cc1	-3	-3	31*	-1	-3	-27	5	8
